# Some of the results follow. No count for the full screen is at hand.
# Biological target: furin, P09958
# Test: furin cleavage Z-score vs untreated control; higher = more cleavage, active = 3.5 or more, inactive = 1 or less, 8 variable residues between constant flanks
# Outline: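 Sequencing of released DNA, tagged with adapters by PCR, gave read counts used as abundance. That DNA was freed when purified furin cut N-terminally bead-bound 8-mer peptides fused to a cDNA oligonucleotide, in 0.01 ml reactions at 1:10 enzyme:substrate in 50 mM HEPES pH 7.5 with CaCl2 and NaCl, lasting 7.5, 15 or 30 min. The cleavage Z-score was the lowess-adjusted log count versus furin-free reactions, scaled by median absolute deviation.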
# Chain of furin, P09958 (P09958 whole entry): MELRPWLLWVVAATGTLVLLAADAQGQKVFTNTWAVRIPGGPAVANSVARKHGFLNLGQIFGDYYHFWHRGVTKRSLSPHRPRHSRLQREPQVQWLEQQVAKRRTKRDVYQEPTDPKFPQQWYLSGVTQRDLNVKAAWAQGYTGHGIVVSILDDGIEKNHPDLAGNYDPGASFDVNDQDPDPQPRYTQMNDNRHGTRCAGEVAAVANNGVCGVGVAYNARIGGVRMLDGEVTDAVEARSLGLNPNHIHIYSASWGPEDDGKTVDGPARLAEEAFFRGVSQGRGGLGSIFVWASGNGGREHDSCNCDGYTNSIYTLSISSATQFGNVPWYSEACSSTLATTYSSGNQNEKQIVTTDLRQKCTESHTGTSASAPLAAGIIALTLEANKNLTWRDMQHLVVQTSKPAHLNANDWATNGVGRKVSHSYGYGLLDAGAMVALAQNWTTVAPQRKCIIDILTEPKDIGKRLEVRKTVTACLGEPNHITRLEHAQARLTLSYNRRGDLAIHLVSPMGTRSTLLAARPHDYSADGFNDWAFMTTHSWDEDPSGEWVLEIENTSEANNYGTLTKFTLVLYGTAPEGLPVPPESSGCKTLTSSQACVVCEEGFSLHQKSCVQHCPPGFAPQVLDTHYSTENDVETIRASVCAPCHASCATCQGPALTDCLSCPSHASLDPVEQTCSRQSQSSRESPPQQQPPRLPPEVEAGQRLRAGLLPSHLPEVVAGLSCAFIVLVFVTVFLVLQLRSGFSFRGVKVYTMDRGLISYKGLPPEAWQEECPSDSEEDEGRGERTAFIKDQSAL
Sequence,furin cleavage Z-score (7.5 min),furin cleavage Z-score (15 min),furin cleavage Z-score (30 min)
CAGVLAALAAAGNASASA [HC993],1.76,0.568 (inactive),-0.149 (inactive)
CASTPCSAYLAGNASASA [HC2549],0.127 (inactive),-0.0969 (inactive),0.416 (inactive)
CAEVVTRTWVAGNASASA [HC150],-0.769 (inactive),-0.617 (inactive),1.23
CAMEMCSQHLAGNASASA [HC1706],1.54,2.05,0.326 (inactive)
CALPDRRRRFAGNASASA [FS-1027],6.3 (active),8.87 (active),8.99 (active)
CASDFKTWLKAGNASASA [HC1155],-1.27 (inactive),-1.41 (inactive),-0.384 (inactive)
CARRRRSLPRAGNASASA [FS-2797],4.48 (active),5.79 (active),7.11 (active)
CARRRRSLPGAGNASASA [FS-1788],6.91 (active),8.64 (active),6.57 (active)
CARRRSRNLGAGNASASA [HC217],4.75 (active),6.64 (active),6.07 (active)
CARRRRSLRRAGNASASA [FS-2454],3.55 (active),3.5 (active),6.12 (active)
CAIGGHYVQMAGNASASA [HC625],1.06,1.02,-0.429 (inactive)
CAVILDSFDPAGNASASA [HC1286],-0.325 (inactive),-0.389 (inactive),1.13

# Reference: the supplement of paper PMC3545927
